{
  "source": "PubChem BioAssay AID1159580",
  "about": "(chemical genetic matrix, 2015)",
  "assay": "chemical genetic growth profiling, strain panel (AID 1159580);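 also: tested at 20 µM; growth read once vehicle control cultures reached saturation at 30 °C; 1 = growth at the plate median or of vehicle wells; lower values mean less growth of the strain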",
  "details": "S. cerevisiae deletion strains, growth OD",
  "note": "Several values for one entry are separate records, joined by “and”; a condition that tells them apart may be missing. Equal values may be shown once. The whole screen tested about 5,500 compounds, of which about 2,000 (36%) were called active. Another 18% or so got no clear call; they are omitted. Rule as the data show it: active = normalized growth mostly below about 0.91 (no sharp cut-off); inconclusive = no clear call, values can overlap the other calls; inactive = mostly above about 0.92. This is one part of the list.",
  "data": [
    {"smiles": "O=C(O)CCC(=O)c1ccc(-c2ccccc2)cc1", "values": [
      {"measurement": "normalized growth", "setting": "locus YAL013W, strain DEP1, stronger effect = lower value", "value": "0.985 (inactive)"},
      {"measurement": "normalized growth", "setting": "locus YAL021C, strain ccr4, stronger effect = lower value", "value": "1.01 (inactive)"},
      {"measurement": "normalized growth", "setting": "locus YAL026C, strain drs2, stronger effect = lower value", "value": "0.976 (inactive)"},
      {"measurement": "normalized growth", "setting": "locus YAL030W, strain snc1, stronger effect = lower value", "value": "0.991 (inactive)"},
      {"measurement": "normalized growth", "setting": "locus YBL061C, strain skt5, stronger effect = lower value", "value": "0.989 (inactive)"},
      {"measurement": "normalized growth", "setting": "locus YBR009C, strain hhf1, stronger effect = lower value", "value": "0.998 (inactive)"},
      {"measurement": "normalized growth", "setting": "locus YBR021W, strain FUR4, stronger effect = lower value", "value": "0.964 (inactive)"},
      {"measurement": "normalized growth", "setting": "locus YBR023C, strain chs3, stronger effect = lower value", "value": "0.983 (inactive)"},
      {"measurement": "normalized growth", "setting": "locus YBR171W, strain sec66, stronger effect = lower value", "value": "0.983 (inactive)"},
      {"measurement": "normalized growth", "setting": "locus YBR229C, strain ROT2, stronger effect = lower value", "value": "0.986 (inactive)"},
      {"measurement": "normalized growth", "setting": "locus YBR231C, strain swc5, stronger effect = lower value", "value": "0.981 (inactive)"},
      {"measurement": "normalized growth", "setting": "locus YBR279W, strain paf1, stronger effect = lower value", "value": "0.975 (inactive)"},
      {"measurement": "normalized growth", "setting": "locus YCL011C, strain gbp2, stronger effect = lower value", "value": "1 (inactive)"},
      {"measurement": "normalized growth", "setting": "locus YCL016C, strain dcc1, stronger effect = lower value", "value": "0.999 (inactive)"},
      {"measurement": "normalized growth", "setting": "locus YCL029C, strain bik1, stronger effect = lower value", "value": "0.934 (inactive)"},
      {"measurement": "normalized growth", "setting": "locus YCL069W, strain vba3, stronger effect = lower value", "value": "0.983 (inactive)"},
      {"measurement": "normalized growth", "setting": "locus YCR088W, strain abp1, stronger effect = lower value", "value": "1.01 (inactive)"},
      {"measurement": "normalized growth", "setting": "locus YDL005C, strain med2, stronger effect = lower value", "value": "0.991 (inactive)"},
      {"measurement": "normalized growth", "setting": "locus YDL035C, strain GPR1, stronger effect = lower value", "value": "0.989 (inactive)"},
      {"measurement": "normalized growth", "setting": "locus YDL040C, strain nat1, stronger effect = lower value", "value": "0.986 (inactive)"},
      {"measurement": "normalized growth", "setting": "locus YDL074C, strain BRE1, stronger effect = lower value", "value": "0.957 (inactive)"},
      {"measurement": "normalized growth", "setting": "locus YDL101C, strain DUN1, stronger effect = lower value", "value": "0.959 (inactive)"},
      {"measurement": "normalized growth", "setting": "locus YDL134C, strain PPH21, stronger effect = lower value", "value": "0.972 (inactive)"},
      {"measurement": "normalized growth", "setting": "locus YDL185W, strain tfp1, stronger effect = lower value", "value": "0.962 (inactive)"},
      {"measurement": "normalized growth", "setting": "locus YDL192W, strain arf1, stronger effect = lower value", "value": "0.971 (inactive)"},
      {"measurement": "normalized growth", "setting": "locus YDR001C, strain nth1, stronger effect = lower value", "value": "0.982 (inactive)"},
      {"measurement": "normalized growth", "setting": "locus YDR069C, strain doa4, stronger effect = lower value", "value": "0.986 (inactive)"},
      {"measurement": "normalized growth", "setting": "locus YDR101C, strain arx1, stronger effect = lower value", "value": "0.964 (inactive)"},
      {"measurement": "normalized growth", "setting": "locus YDR137W, strain rgp1, stronger effect = lower value", "value": "0.793 (active)"},
      {"measurement": "normalized growth", "setting": "locus YDR150W, strain NUM1, stronger effect = lower value", "value": "0.99 (inactive)"},
      {"measurement": "normalized growth", "setting": "locus YDR159W, strain sac3, stronger effect = lower value", "value": "1.02 (inactive)"},
      {"measurement": "normalized growth", "setting": "locus YDR162C, strain NBP2, stronger effect = lower value", "value": "0.986 (inactive)"},
      {"measurement": "normalized growth", "setting": "locus YDR195W, strain ref2", "value": "0.929 (inactive)"},
      {"measurement": "normalized growth", "setting": "locus YDR297W, strain sur2, stronger effect = lower value", "value": "0.99 (inactive)"},
      {"measurement": "normalized growth", "setting": "locus YDR318W, strain mcm21, stronger effect = lower value", "value": "0.963 (inactive)"},
      {"measurement": "normalized growth", "setting": "locus YDR334W, strain swr1, stronger effect = lower value", "value": "0.977 (inactive)"},
      {"measurement": "normalized growth", "setting": "locus YDR335W, strain msn5, stronger effect = lower value", "value": "0.953 (inactive)"},
      {"measurement": "normalized growth", "setting": "locus YDR388W, stronger effect = lower value", "value": "0.958 (inactive)"},
      {"measurement": "normalized growth", "setting": "locus YDR392W, strain spt3, stronger effect = lower value", "value": "1.02 (inactive)"},
      {"measurement": "normalized growth", "setting": "locus YDR502C, strain sam2, stronger effect = lower value", "value": "0.987 (inactive)"},
      {"measurement": "normalized growth", "setting": "locus YEL003W, strain gim4, stronger effect = lower value", "value": "0.954 (inactive)"},
      {"measurement": "normalized growth", "setting": "locus YEL037C, strain rad23, stronger effect = lower value", "value": "0.97 (inactive)"},
      {"measurement": "normalized growth", "setting": "locus YEL061C, strain CIN8 (second series), stronger effect = lower value", "value": "0.978 (inactive)"},
      {"measurement": "normalized growth", "setting": "locus YEL061C, strain CIN8, stronger effect = lower value", "value": "0.998 (inactive)"},
      {"measurement": "normalized growth", "setting": "locus YER015W, strain faa2, stronger effect = lower value", "value": "0.991 (inactive)"},
      {"measurement": "normalized growth", "setting": "locus YER016W, strain bim1, stronger effect = lower value", "value": "0.995 (inactive)"},
      {"measurement": "normalized growth", "setting": "locus YER110C, stronger effect = lower value", "value": "0.973 (inactive)"},
      {"measurement": "normalized growth", "setting": "locus YER111C, strain swi4, stronger effect = lower value", "value": "0.988 (inactive)"},
      {"measurement": "normalized growth", "setting": "locus YER155C, strain BEM2 (second series), stronger effect = lower value", "value": "0.958 (inactive)"},
      {"measurement": "normalized growth", "setting": "locus YER155C, strain BEM2, stronger effect = lower value", "value": "0.986 (inactive)"},
      {"measurement": "normalized growth", "setting": "locus YER167W, strain BCK2, stronger effect = lower value", "value": "0.987 (inactive)"},
      {"measurement": "normalized growth", "setting": "locus YFR010W, strain ubp6, stronger effect = lower value", "value": "0.986 (inactive)"},
      {"measurement": "normalized growth", "setting": "locus YGL078C, strain dbp3, stronger effect = lower value", "value": "0.842 (active)"},
      {"measurement": "normalized growth", "setting": "locus YGL086W, strain mad1, stronger effect = lower value", "value": "0.985 (inactive)"},
      {"measurement": "normalized growth", "setting": "locus YGL167C, strain pmr1, stronger effect = lower value", "value": "0.969 (inactive)"},
      {"measurement": "normalized growth", "setting": "locus YGL173C, strain kem1, stronger effect = lower value", "value": "0.965 (inactive)"},
      {"measurement": "normalized growth", "setting": "locus YGL227W, strain vid30, stronger effect = lower value", "value": "1 (inactive)"},
      {"measurement": "normalized growth", "setting": "locus YGL240W, strain doc1, stronger effect = lower value", "value": "0.929 (inactive)"},
      {"measurement": "normalized growth", "setting": "locus YGL248W, strain PDE1, stronger effect = lower value", "value": "0.98 (inactive)"},
      {"measurement": "normalized growth", "setting": "locus YGL253W, strain hxk2, stronger effect = lower value", "value": "0.972 (inactive)"},
      {"measurement": "normalized growth", "setting": "locus YGR078C, strain PAC10, stronger effect = lower value", "value": "0.96 (inactive)"},
      {"measurement": "normalized growth", "setting": "locus YGR135W, strain pre9, stronger effect = lower value", "value": "0.946 (inactive)"},
      {"measurement": "normalized growth", "setting": "locus YGR229C, strain SMI1, stronger effect = lower value", "value": "0.986 (inactive)"},
      {"measurement": "normalized growth", "setting": "locus YGR252W, strain gcn5, stronger effect = lower value", "value": "0.861 (inactive)"},
      {"measurement": "normalized growth", "setting": "locus YHR013C, strain ard1, stronger effect = lower value", "value": "1 (inactive)"},
      {"measurement": "normalized growth", "setting": "locus YHR027C, strain rpn1, stronger effect = lower value", "value": "1 (inactive)"},
      {"measurement": "normalized growth", "setting": "locus YHR030C, strain SLT2, stronger effect = lower value", "value": "0.994 (inactive) and 0.66 (active)"},
      {"measurement": "normalized growth", "setting": "locus YHR079C, strain IRE1 (second series), stronger effect = lower value", "value": "0.947 (inactive)"},
      {"measurement": "normalized growth", "setting": "locus YHR079C, strain IRE1, stronger effect = lower value", "value": "0.739 (active)"},
      {"measurement": "normalized growth", "setting": "locus YHR094C, strain hxt1, stronger effect = lower value", "value": "0.984 (inactive)"},
      {"measurement": "normalized growth", "setting": "locus YHR129C, strain ARP1, stronger effect = lower value", "value": "0.988 (inactive)"},
      {"measurement": "normalized growth", "setting": "locus YHR142W, strain chs7, stronger effect = lower value", "value": "0.94 (inactive)"},
      {"measurement": "normalized growth", "setting": "locus YHR200W, strain rpn10, stronger effect = lower value", "value": "0.975 (inactive)"},
      {"measurement": "normalized growth", "setting": "locus YIL066C, strain RNR3, stronger effect = lower value", "value": "0.973 (inactive)"},
      {"measurement": "normalized growth", "setting": "locus YIL073C, strain SPO22, stronger effect = lower value", "value": "0.948 (inactive)"},
      {"measurement": "normalized growth", "setting": "locus YIL125W, strain kgd1, stronger effect = lower value", "value": "0.967 (inactive)"},
      {"measurement": "normalized growth", "setting": "locus YIR030C, strain dcg1, stronger effect = lower value", "value": "0.974 (inactive)"},
      {"measurement": "normalized growth", "setting": "locus YJL092W, strain hpr5, stronger effect = lower value", "value": "0.998 (inactive)"},
      {"measurement": "normalized growth", "setting": "locus YJL095W, strain BCK1 (second series), stronger effect = lower value", "value": "0.997 (inactive)"},
      {"measurement": "normalized growth", "setting": "locus YJL095W, strain BCK1, stronger effect = lower value", "value": "0.971 (inactive) and 0.676 (active)"},
      {"measurement": "normalized growth", "setting": "locus YJL115W, strain asf1, stronger effect = lower value", "value": "0.981 (inactive)"},
      {"measurement": "normalized growth", "setting": "locus YJL129C, strain trk1, stronger effect = lower value", "value": "0.915 (inactive)"},
      {"measurement": "normalized growth", "setting": "locus YJL134W, strain LCB3, stronger effect = lower value", "value": "0.99 (inactive)"},
      {"measurement": "normalized growth", "setting": "locus YJL154C, strain vps35, stronger effect = lower value", "value": "0.996 (inactive)"},
      {"measurement": "normalized growth", "setting": "locus YJL164C, strain tpk1, stronger effect = lower value", "value": "0.996 (inactive)"},
      {"measurement": "normalized growth", "setting": "locus YJL166W, strain qcr8, stronger effect = lower value", "value": "0.976 (inactive)"},
      {"measurement": "normalized growth", "setting": "locus YJL168C, strain set2, stronger effect = lower value", "value": "0.972 (inactive)"},
      {"measurement": "normalized growth", "setting": "locus YJL187C, strain SWE1 (second series), stronger effect = lower value", "value": "0.948 (inactive)"},
      {"measurement": "normalized growth", "setting": "locus YJR043C, strain POL32, stronger effect = lower value", "value": "0.937 (inactive)"},
      {"measurement": "normalized growth", "setting": "locus YJR066W, strain TOR1, stronger effect = lower value", "value": "0.706 (active)"},
      {"measurement": "normalized growth", "setting": "locus YJR075W, strain HOC1, stronger effect = lower value", "value": "0.963 (inactive)"}
    ]}
  ]
}
